# In PubChem BioAssay (NCATS):
# Results filed as inconclusive are left out. Where a call stands in place of a potency, no number is given. Active and inactive are the calls of the source. The call rests on the fitted dose curve; in most records, active means well fitted inhibition curve with a large enough effect; inconclusive means small, poorly fitted or top-dose-only effect; inactive means flat fitted curve, though single readings scatter.
# System: PAD
# Assay: qHTS profiling for inhibitors of Plasmodium falciparum proliferation (AID 504749); further: nearly all actives have a fitted effect of over 60% in size
# Conditions: P. falciparum in erythrocytes, SYBR Green DNA, 72 h; series mostly up to 28.7 µM
# Outline: (§1)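 Readout was DNA-dye fluorescence from lysed cultures, ex 485/em 535 nm. Parasitized red cells had grown 72 h with compound; data scaled between 0.29 uM artemisinin and DMSO wells and corrected using vehicle-only plates.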
# Potency means the concentration at half of the fitted maximal effect.
row,SMILES,Potency
1,C=C(C)[C@H]1CN[C@H](C(=O)O)[C@H]1CC(=O)O,inactive
2,CN1C(=O)CCS(=O)(=O)C1c1ccc(Cl)cc1 (configuration not stated),inactive
3,CNC(C)(C)Cc1ccccc1,inactive
4,O=C1c2ccccc2C(=O)C1C(=O)C(c1ccccc1)c1ccccc1,inactive
5,O=C(O)CCCc1ccc(N(CCCl)CCCl)cc1,inactive
6,NNc1ccccc1,inactive
7,NC(=O)c1cc([N+](=O)[O-])cc([N+](=O)[O-])c1,inactive
8,CC(C)(C)NCC(O)c1cc(Cl)c(N)c(C(F)(F)F)c1 (configuration not stated),12.6 µM (active)
9,O=C1OC(c2ccc(O)c(S(=O)(=O)O)c2)(c2ccc(O)c(S(=O)(=O)O)c2)c2c(Br)c(Br)c(Br)c(Br)c21,inactive
10,CCCCCCCCCC(=O)O[C@H]1CC[C@H]2[C@@H]3CCC4=CC(=O)CC[C@@H]4[C@H]3CC[C@]12C,inactive
11,O=c1[nH]oc2c1CCNC2,inactive
12,O=P1(N(CCCl)CCCl)NCCCO1 (configuration not stated),inactive
13,Oc1ccc(Cl)cc1,inactive
14,CC(C)c1cccc(C(C)C)c1O,inactive
15,CCOC(=O)CC(SP(=S)(OC)OC)C(=O)OCC (configuration not stated),inactive

# System: PC15
# Assay: as above
# Conditions: P. falciparum in erythrocytes, SYBR Green DNA, 72 h; series mostly up to 28.7 µM
# Outline: as §1
row,SMILES,Potency
1,C=C(C)[C@H]1CN[C@H](C(=O)O)[C@H]1CC(=O)O,inactive
2,CN1C(=O)CCS(=O)(=O)C1c1ccc(Cl)cc1 (configuration not stated),inactive
3,CNC(C)(C)Cc1ccccc1,inactive
4,O=C1c2ccccc2C(=O)C1C(=O)C(c1ccccc1)c1ccccc1,inactive
5,O=C(O)CCCc1ccc(N(CCCl)CCCl)cc1,inactive
6,NNc1ccccc1,inactive
7,CC(C)(C)NCC(O)c1cc(Cl)c(N)c(C(F)(F)F)c1 (configuration not stated),11.2 µM (active)
8,O=C1OC(c2ccc(O)c(S(=O)(=O)O)c2)(c2ccc(O)c(S(=O)(=O)O)c2)c2c(Br)c(Br)c(Br)c(Br)c21,inactive
9,CCCCCCCCCC(=O)O[C@H]1CC[C@H]2[C@@H]3CCC4=CC(=O)CC[C@@H]4[C@H]3CC[C@]12C,inactive
10,O=c1[nH]oc2c1CCNC2,inactive
11,O=P1(N(CCCl)CCCl)NCCCO1 (configuration not stated),inactive
12,Oc1ccc(Cl)cc1,inactive
13,CC(C)c1cccc(C(C)C)c1O,inactive
14,CCOC(=O)CC(SP(=S)(OC)OC)C(=O)OCC (configuration not stated),inactive

# System: PC26
# Assay: as above
# Conditions: P. falciparum in erythrocytes, SYBR Green DNA, 72 h; series mostly up to 28.7 µM
# Outline: as §1
row,SMILES,Potency
1,C=C(C)[C@H]1CN[C@H](C(=O)O)[C@H]1CC(=O)O,inactive
2,CN1C(=O)CCS(=O)(=O)C1c1ccc(Cl)cc1 (configuration not stated),inactive
3,CNC(C)(C)Cc1ccccc1,inactive
4,O=C1c2ccccc2C(=O)C1C(=O)C(c1ccccc1)c1ccccc1,inactive
5,O=C(O)CCCc1ccc(N(CCCl)CCCl)cc1,inactive
6,NNc1ccccc1,inactive
7,O=C1OC(c2ccc(O)c(S(=O)(=O)O)c2)(c2ccc(O)c(S(=O)(=O)O)c2)c2c(Br)c(Br)c(Br)c(Br)c21,inactive
8,CCCCCCCCCC(=O)O[C@H]1CC[C@H]2[C@@H]3CCC4=CC(=O)CC[C@@H]4[C@H]3CC[C@]12C,inactive
9,O=c1[nH]oc2c1CCNC2,inactive
10,O=P1(N(CCCl)CCCl)NCCCO1 (configuration not stated),inactive
11,Oc1ccc(Cl)cc1,inactive
12,CCOC(=O)CC(SP(=S)(OC)OC)C(=O)OCC (configuration not stated),inactive

# System: PC49
# Assay: as above
# Conditions: P. falciparum in erythrocytes, SYBR Green DNA, 72 h; series mostly up to 28.7 µM
# Outline: as §1
row,SMILES,Potency
1,C=C(C)[C@H]1CN[C@H](C(=O)O)[C@H]1CC(=O)O,inactive
2,CN1C(=O)CCS(=O)(=O)C1c1ccc(Cl)cc1 (configuration not stated),inactive
3,CNC(C)(C)Cc1ccccc1,inactive
4,O=C1c2ccccc2C(=O)c2ccccc21,inactive
5,O=C1c2ccccc2C(=O)C1C(=O)C(c1ccccc1)c1ccccc1,inactive
6,O=C(O)CCCc1ccc(N(CCCl)CCCl)cc1,inactive
7,NNc1ccccc1,inactive
8,NC(=O)c1cc([N+](=O)[O-])cc([N+](=O)[O-])c1,inactive
9,CC(C)(C)NCC(O)c1cc(Cl)c(N)c(C(F)(F)F)c1 (configuration not stated),11.2 µM (active)
10,O=C1OC(c2ccc(O)c(S(=O)(=O)O)c2)(c2ccc(O)c(S(=O)(=O)O)c2)c2c(Br)c(Br)c(Br)c(Br)c21,inactive
11,CCCCCCCCCC(=O)O[C@H]1CC[C@H]2[C@@H]3CCC4=CC(=O)CC[C@@H]4[C@H]3CC[C@]12C,inactive
12,O=c1[nH]oc2c1CCNC2,inactive
13,O=P1(N(CCCl)CCCl)NCCCO1 (configuration not stated),inactive
14,Oc1ccc(Cl)cc1,inactive
15,CC(C)c1cccc(C(C)C)c1O,inactive
16,CCOC(=O)CC(SP(=S)(OC)OC)C(=O)OCC (configuration not stated),inactive

# System: SC27B
# Assay: as above
# Conditions: P. falciparum in erythrocytes, SYBR Green DNA, 72 h; series mostly up to 28.7 µM
# Outline: as §1
row,SMILES,Potency
1,C=C(C)[C@H]1CN[C@H](C(=O)O)[C@H]1CC(=O)O,inactive
2,CN1C(=O)CCS(=O)(=O)C1c1ccc(Cl)cc1 (configuration not stated),inactive
3,CNC(C)(C)Cc1ccccc1,inactive
4,O=C1c2ccccc2C(=O)C1C(=O)C(c1ccccc1)c1ccccc1,inactive
5,O=C(O)CCCc1ccc(N(CCCl)CCCl)cc1,inactive
6,NNc1ccccc1,inactive
7,NC(=O)c1cc([N+](=O)[O-])cc([N+](=O)[O-])c1,inactive
8,O=C1OC(c2ccc(O)c(S(=O)(=O)O)c2)(c2ccc(O)c(S(=O)(=O)O)c2)c2c(Br)c(Br)c(Br)c(Br)c21,inactive
9,C=CCN1C[C@H](C)N([C@H](c2ccc(C(=O)N(CC)CC)cc2)c2cccc(OC)c2)C[C@H]1C,inactive
10,CCCCCCCCCC(=O)O[C@H]1CC[C@H]2[C@@H]3CCC4=CC(=O)CC[C@@H]4[C@H]3CC[C@]12C,inactive
11,O=c1[nH]oc2c1CCNC2,inactive
12,O=P1(N(CCCl)CCCl)NCCCO1 (configuration not stated),inactive
13,Oc1ccc(Cl)cc1,inactive
14,CC(C)c1cccc(C(C)C)c1O,inactive
15,CCOC(=O)CC(SP(=S)(OC)OC)C(=O)OCC (configuration not stated),inactive
